Here are results for 61 compounds from PubChem BioAssay AID1578 (Sanford-Burnham Center for Chemical Genomics, 2009).

Out of some 290,000 compounds screened, about 3,000 (1%) were called active. The sample holds actives, similar compounds and a random draw of the others, so the mix is not that of the screen. No stated cut-off is given here; in the data, active means inhibition mostly above about 36% (no sharp cut-off); inactive means mostly below about 34%.

A short description of this assay: inhibition of NOD1-driven NF-kB reporter – cell-based, luminescence, uHTS, primary screen (AID 1578).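 Further: HEK-293T reporter cells stimulated with the NOD1 agonist gamma-tri-DAP.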 The settings on record: NOD1-driven NF-kB luciferase reporter cells, at 4 µM, active compounds read high. (In general: A reporter such as luciferase makes a cellular process visible.)
In the case of `O=C1CCc2cc(S(=O)(=O)N3CCN(c4cccc(C(F)(F)F)c4)CC3)ccc2N1`, the inhibition – broadly, the relative decrease from the control value, in per cent – is -6.5% (inactive).

Consider `CC1CC(C)(C)Nc2ccc(N=O)cc21` (stereo unspecified), for which the inhibition is 41.9% (active).

Consider `C/C(=N\Nc1cc(C(F)(F)F)ccc1Cl)c1ccccc1O`, for which the inhibition was 15.7% (inactive).

For `C/C(=N\NC(=O)c1nnn(-c2nonc2N)c1CN(C)c1ccccc1)c1cccs1`, the inhibition is -19.9% (inactive).

Take `Cc1cc(O)c(C(=O)/C=C/c2ccc(C(C)C)cc2)c(=O)o1`: the inhibition is 5.9% (inactive).

As for `CCN(CC)C(=S)SCC(=O)Nc1nc(-c2ccccc2)c(-c2ccccc2)o1`, the inhibition was 72.2% (active).

`COc1ccc(-n2c(=O)[nH]c3cc(C(=O)NCCc4ccc(Cl)cc4)ccc3c2=O)cc1OC`: the inhibition was 7.4% (inactive).

`CN(C)S(=O)(=O)c1cccc(NC(=O)c2ccncc2)c1`: the inhibition was -4.4% (inactive).

As for `CCOC(=O)c1c(-c2ccc(C)o2)csc1NC(=S)NC(=O)N(C)C`, the inhibition was 97.4% (active).

For `Cc1nonc1NC(=O)CSc1nc(C23CC4CC(CC(C4)C2)C3)nc2ccccc12`, the inhibition was 2.5% (inactive).

As to `CCOc1ccccc1NC(=O)c1cc(C(=O)c2cc(Br)ccc2O)coc1=N`, the inhibition was 56.4% (active).

As to `CCOc1cc(N2CCOCC2)c(OCC)cc1NC(=O)c1nc2nccc(C)n2n1`, the inhibition was -8.4% (inactive).

As for `COc1ccc(Nc2nc(C)nc3c2nnn3Cc2ccccc2)cc1OC`, the inhibition was 0% (inactive).

For `C(=N\Nc1nc2ccccc2[nH]1)/c1ccncc1`, the inhibition is -22% (inactive).

Take `CCCC(=O)Nc1ccccc1NC(=O)c1ccc(OCC)cc1`: the inhibition is 2.3% (inactive).

Turning to `CCCN1C(=O)/C(=C/c2c(N3CCNC(=O)C3CC(=O)OCC)nc3c(C)cccn3c2=O)SC1=S` (stereo unspecified), the inhibition was -1% (inactive).

As to `Brc1ccc(CSc2ncn[nH]2)cc1`, the inhibition was 19% (inactive).

Consider `CCCn1c(SCC(=O)c2ccc3c(c2)OCCO3)nc2c1c(=O)n(C)c(=O)n2C`, for which the inhibition was -19.8% (inactive).

On to `COc1ccc(-n2c(C)cc(/C=C3/SC(=S)N(C)C3=O)c2C)cc1`, for which the inhibition was -25.3% (inactive).

As to `O=C(O)COc1ccccc1/C=N/NC(=O)c1cc(-c2ccccc2)nc2ccccc12`, the inhibition was -11.3% (inactive).

For the compound `CC12C(=O)N(Cc3ccco3)C(=O)C1C1c3ccccc3C2c2ccccc21` (stereo unspecified), the inhibition is 28.8% (inactive).

Consider `CN(C)S(=O)(=O)c1cccc(C(=O)Nc2ccccc2)c1`, for which the inhibition is -30.7% (inactive).

For `CCCCCCc1cc2cc(C(N)=O)c(=N)oc2cc1O`, the inhibition was 12.9% (inactive).

Turning to `O=C1CSC(c2cn(-c3ccccc3)nc2-c2ccccc2)N1Cc1ccco1` (stereo unspecified), the inhibition was 51.6% (active).

For the compound `COc1ccc(/C=C2\SC(=O)N(CCc3nnc(N)s3)C2=O)cc1`, the inhibition is 1.5% (inactive).

`Cc1ccc(-n2c(-c3ccncc3)n[nH]c2=S)cc1C`: the inhibition was -5.7% (inactive).

For the compound `C#CCSc1nnc(-c2c[nH]c3ccccc23)n1C`, the inhibition was -40.9% (inactive).

`COc1ccccc1N1CCN(/N=C/c2cc(Br)ccc2F)CC1`: the inhibition was -42.6% (inactive).

Take `CN(c1ccccc1)S(=O)(=O)c1ccc(Cl)c(C(=O)Nc2ccc(N3CCOCC3)cc2)c1`: the inhibition is -13% (inactive).

With `COC(=O)c1sccc1NC(=O)CSc1ccccc1NS(=O)(=O)c1ccccc1Cl`, the inhibition was 5.3% (inactive).

As to `COc1ccc(/C=C2\SC(=S)N(CCC(=O)N3CCCCC3)C2=O)cc1`, the inhibition was 13.7% (inactive).

As for `CC(=O)Nc1nc2c(ccc3ccccc32)s1`, the inhibition was -38% (inactive).

With `COc1ccccc1P(=O)(Cc1ccccc1[N+](=O)[O-])c1ccccc1` (stereo unspecified), the inhibition was -7.4% (inactive).

Consider `O=C(Nc1ccc(Cl)cc1)Nc1nnc(-c2ccncc2)s1`, for which the inhibition is 67.3% (inactive).

In the case of `COc1cccc2sc(Nc3nnc(-c4ccc(F)cc4)o3)nc12`, the inhibition was -29.8% (inactive).

Regarding `OC(COC(c1ccc(F)cc1)c1ccc(F)cc1)CN1CCCC1` (stereo unspecified), the inhibition was 40.5% (active).

On to `Cc1noc(NC(=O)c2ccc(Cl)c(Cl)c2)c1Cl`, for which the inhibition was 67.6% (active).

In the case of `CCOC(=O)N/N=C/c1c(C)nn(-c2ccccc2Cl)c1Cl`, the inhibition is -46.5% (inactive).

`COc1ccc(S(=O)(=O)N(C)c2ccc(C(=O)NC3CCCC3)cc2)cc1`: the inhibition was -11.8% (inactive).

Take `O=C(C[N+]1(CC#Cc2ccccc2)CCOCC1)c1ccccc1`: the inhibition is -26.9% (inactive).

In the case of `C/C(=N\NC(=O)c1cc(C)nc2ccccc12)c1ccco1`, the inhibition was -18.1% (inactive).

As for `Cc1nn(C)c(C(=O)Nc2ccc(Br)cc2F)c1Br`, the inhibition was 46% (inactive).

On to `Cc1ccc(C(=O)NCC(=O)N2CCN(S(=O)(=O)c3cccs3)CC2)s1`, for which the inhibition was -28.4% (inactive).

As to `O=C(Nc1nc2c(F)cc(F)cc2s1)c1ccccn1`, the inhibition was 70.9% (active).

For the compound `Cc1ccc(OCC(=O)NCCN2CCOCC2)cc1C`, the inhibition was -3.4% (inactive).

On to `Cc1ccc(S(=O)(=O)N2CCOCC2)cc1C(=O)Nc1c(C)n(C)n(-c2ccccc2)c1=O`, for which the inhibition was -23.2% (inactive).

Turning to `CCN1C(=O)C(O)(CC(=O)/C=C/C=C/c2ccccc2)c2ccccc21` (stereo unspecified), the inhibition was -4.8% (inactive).

Regarding `Cc1cc(C)cc(C(=O)NC2CC(C)(C)NC(C)(C)C2)c1`, the inhibition is -11.3% (inactive).

For `COc1ccc(C(=O)O)cc1NC(=S)NC(=O)Cc1ccc(Cl)cc1`, the inhibition is -11.2% (inactive).

On to `COc1ccc(S(=O)(=O)Nc2ccccc2C(=O)N2CCCCC2)cc1C`, for which the inhibition was -14.5% (inactive).

Turning to `COc1ccc(NC(=O)c2ccc(S(=O)(=O)N(C)C)cc2)cc1`, the inhibition is -41.1% (inactive).

Turning to `CCC(=O)Nc1nc2nc(-c3ccccc3)cc(=O)n2[nH]1`, the inhibition was 0.3% (inactive).

In the case of `Cn1c2ccccc2c(=O)c2ccc(C#CC3(N)CCCCC3)cc21`, the inhibition was 30.6% (inactive).

Take `O=C(O)c1ccc(N2C(=O)/C(=C/C=C/c3ccccc3)SC2=S)cc1`: the inhibition was -13.7% (inactive).

For the compound `CCCC(C)c1nc(C(N)=O)c2[nH]c(=O)n(-c3ccc(OC)c(OC)c3)c2n1` (stereo unspecified), the inhibition was -11.9% (inactive).

As to `CSc1ccc(NC(=O)Nc2cccn(Cc3ccccc3)c2=O)cc1`, the inhibition is 46.6% (inactive).

On to `CC(=O)N/C(N)=N/c1nc2cc(C)ccc2o1`, for which the inhibition was -10.1% (inactive).

With `Cc1ccc(NC(=O)c2cc3c(s2)CCCC3)cc1`, the inhibition was -69.9% (inactive).

Regarding `NC(=S)N/N=C/c1ccc(C(F)(F)F)cc1`, the inhibition is -16% (inactive).

Consider `CC1C=CCC2C(=O)N(c3cccc(C(=O)Nc4ccc(Br)cc4)c3)C(=O)C12` (stereo unspecified), for which the inhibition was -16.6% (inactive).

For `Nc1ccc(-c2cc3ccccc3oc2=O)cc1`, the inhibition was 63.5% (active).
